Experimental data reported in PubChem BioAssay AID720690 (Broad Institute, 2013).
Results with a measured potency or affinity are listed apart. Calls of active or inactive are those of the source.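 The calls were made as follows: active = every repeat run showing a signal drop whose fitted half-maximal concentration is at most twice the top tested concentration; inconclusive = repeat runs disagree, or flat partial drop, or poor fit; inactive = the rest.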

Assay: general mammalian cell viability loss – activator set, cherry-pick, cytotoxicity control for miR-122 modulator project, dose response (AID 720690)
Conditions: HEK293T viability, CellTiter-Glo luminescence, 48 h; series mostly up to 26 µM

| SMILES | outcome |
| --- | --- |
| Cc1cc(C(=O)Nc2cccc(O)c2)co1 | inactive |
| CCCCC(=O)OCC(=O)c1[nH]c(C)c(C(=O)OCC)c1C | inactive |
| CCCNC(=O)N1C[C@@H]2[C@H](c3ccccc31)[C@H](CO)N2C(=O)C1CCOCC1 | inactive |
| C/C=C/c1ccc([C@H]2[C@@H](CO)N(C(=O)COC)[C@H]2CNC(=O)CC)cc1 | inactive |
| COc1cccc(-c2csc(N3CCN(CC(=O)Nc4ccc5c(c4)OCO5)CC3)n2)c1 | inactive |
| CCN(C[C@H]1N[C@H](CO)[C@H]1c1ccc(C2=CCCC2)cc1)C(=O)c1cccnc1 | inactive |
| CN(C)C(=O)C[C@@H]1CC[C@@H]2[C@@H](COc3ccc(NC(=O)C4CC4)cc3C(=O)N2C)O1 | inactive |
| C=CCNC(=S)NNC(=O)Cn1c(-c2ccccc2)cc(=O)n2ncnc12 | inactive |
| CC(=O)N1[C@H](CN(C)S(=O)(=O)c2ccccc2)[C@H](c2ccccc2)[C@@H]1CO | inactive |
| Cc1cccc(NC(=O)Nc2ccc3c(c2)C(=O)N(C)[C@H]2CC[C@@H](CC(=O)NCc4ccccc4Cl)O[C@H]2CO3)c1 | inactive |
| CN1C(=O)c2cc(NC(=O)c3cccs3)ccc2OC[C@@H]2O[C@@H](CC(=O)O)CC[C@@H]21 | inactive |
| CC(C)C(=O)Nc1ccc2c(c1)C(=O)N(C)[C@H]1CC[C@H](CC(=O)Nc3cccc(F)c3)O[C@@H]1CO2 | inactive |
| CCCNC(=O)C[C@H]1CC[C@@H]2[C@H](COc3ccc(NC(=O)c4cccs4)cc3C(=O)N2C)O1 | inactive |
| CN1C(=O)c2cc(NC(=O)Nc3ccc(Cl)cc3)ccc2OC[C@H]2O[C@H](CC(=O)NCCN3CCCCC3)CC[C@H]21 | inactive |
| COc1ccc(S(=O)(=O)N(C)C[C@@H]2Oc3ncc(/C=C/c4ccccc4)cc3C(=O)N([C@@H](C)CO)C[C@@H]2C)cc1 | inactive |
| COc1cccc(NC(=O)Nc2ccc3c(c2)C(=O)N(C)[C@@H]2CC[C@H](CC(=O)O)O[C@H]2CO3)c1 | inactive |
| CCS(=O)(=O)Nc1ccc2c(c1)C(=O)N(C)[C@@H]1CC[C@@H](CC(=O)NCCCN3CCOCC3)O[C@@H]1CO2 | inactive |
| CCC(=O)N1[C@H](CO)[C@H](c2ccccc2)[C@H]1CNC(=O)CN1CCOCC1 | inactive |
| CN1C(=O)c2cc(NC(=O)c3cccc(F)c3)ccc2OC[C@@H]2O[C@@H](CC(=O)NC3CCC3)CC[C@H]21 | inactive |
| CN1C(=O)c2cc(NC(=O)c3cccs3)ccc2OC[C@@H]2O[C@H](CC(=O)NCCN3CCCCC3)CC[C@H]21 | inactive |

| SMILES | outcome |
| --- | --- |
| COCC(=O)N(C)C[C@H]1Oc2cc(-c3ccccc3F)ccc2S(=O)(=O)N([C@H](C)CO)C[C@H]1C | inactive |
| C[C@@H]1CN([C@@H](C)CO)S(=O)(=O)c2ccc(C#CC3(O)CCCC3)cc2O[C@@H]1CN(C)C(=O)c1cccnc1 | inactive |
| C/C=C/c1ccc([C@@H]2[C@@H](CO)N(C(C)=O)[C@H]2CN(C(=O)COC)C(C)C)cc1 | inactive |
| CNC(=O)C[C@@H]1CC[C@@H]2[C@@H](COc3ccc(NC(=O)Nc4ccccc4OC)cc3C(=O)N2C)O1 | inactive |
| CNC(=O)C[C@@H]1CC[C@@H]2[C@H](COc3ccc(NC(=O)c4cccc(OC)c4)cc3C(=O)N2C)O1 | inactive |
| CCC(=O)N1[C@H](CO)[C@@H](c2ccccc2)[C@@H]1CN(CC)C(=O)c1cccc(F)c1 | inactive |
| CCCNC(=O)N1[C@H](CO)[C@H](c2ccc(-c3ccccc3)cc2)[C@@H]1CNC(C)=O | inactive |
| CC(C)C#Cc1ccc2c(c1)O[C@H](CN(C)C(=O)c1ccncc1)[C@@H](C)CN([C@@H](C)CO)S2(=O)=O | inactive |
| CCS(=O)(=O)Nc1ccc2c(c1)C(=O)N(C)C[C@@H](OC)[C@H](C)CN(CC1CCCC1)[C@H](C)CO2 | inactive |
| CCCCN(CCCC)C(=O)CN(C)S(=O)(=O)c1ccc2c(c1)n(C)c(=O)c(=O)n2C | inactive |
| COCC(=O)N(C[C@@H]1N[C@H](CO)[C@H]1c1ccc(-c2cccnc2)cc1)C(C)C | inactive |
| O=C(CC(F)(F)F)N1C[C@H]2[C@@H](c3ccccc31)[C@H](CO)N2C(=O)Cc1cccnc1 | inactive |
| CCCNC(=O)Nc1ccc2c(c1)C(=O)N(C)[C@@H]1CC[C@H](CC(=O)O)O[C@H]1CO2 | inactive |
| COc1cc(C(=O)Nc2ccc(S(=O)(=O)N3CCCCC3C)cc2)cc(OC)c1OC (centres undefined) | inactive |
| C=CCNC(=S)NNC(=O)c1cccn(Cc2ccc(Cl)c(Cl)c2)c1=O | inactive |
| Cc1cccc(NC(=O)Nc2ccc3c(c2)C(=O)N(C)[C@H]2CC[C@H](CC(=O)O)O[C@H]2CO3)c1 | inactive |
| CN(C)CCCNC(=O)C[C@H]1CC[C@H]2[C@H](COc3ccc(NC(=O)c4cccc(F)c4)cc3C(=O)N2C)O1 | inactive |
| Fc1ccc(CN2CCN(c3ncnc4scc(-c5ccc(F)cc5)c34)CC2)cc1 | inactive |
| COc1cc(N)c(Cl)cc1NC(=O)c1ccccc1 | inactive |
